About 83,000 compounds went through this panel and 20% of them were active in at least one assay; those are over-represented in the sample as a whole.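 Method: cells in 96-well plates; compound added at one concentration; 48 h incubation; percent growth measured; values under 10 scored active.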 The source made the active and inactive calls.
Legend:
Experiment in all cases: NCI-60 one-dose screen, 48 h (100 = growth as untreated, 0 = no growth, -100 = all killed)
Details in all cases: 10 µM
[1] = test system: NCI-H23 lung
[2] = test system: NCI-H226 lung
[3] = test system: NCI-H322M lung
[4] = test system: NCI-H460 lung
[5] = test system: NCI-H522 lung
[6] = test system: A549/ATCC NSCLC
[7] = test system: 786-0 renal
[8] = test system: COLO 205 colon
[9] = test system: DU-145 prostate
[10] = test system: MALME-3M melanoma
[11] = test system: MDA-MB-231 breast
[12] = test system: RXF 393 renal
[13] = test system: SF-268 CNS
[14] = test system: SF-295 CNS
[15] = test system: SF-539 CNS
[16] = test system: UACC-257 melanoma
[17] = test system: M14 melanoma
[18] = test system: K-562 leukemia
[19] = test system: HOP-62 NSCLC
[20] = test system: HOP-92 NSCLC

Measured: growth

OC(CNc1ccnc2cc(Cl)ccc12)CNC1CCCCC1 (centres undefined)
inactive: [1] 86.7% | [2] 105% | [3] 74.7% | [4] 109% | [5] 49.6% | [6] 88.4% | [7] 87.9% | [9] 91.6% | [10] 101% | [11] 54.4% | [12] 33.5% | [13] 89.8% | [14] 83.5% | [15] 63.1%
active: [8] -25.4% | [16] -37.5% | [17] -15.6%

Cc1ccc(-n2nnnc2N)c(C)c1
inactive: [1] 98.1% | [2] 115% | [3] 121% | [4] 103% | [5] 112% | [6] 104% | [7] 105% | [8] 117% | [9] 122% | [18] 115% | [10] 119% | [11] 110% | [12] 143% | [13] 114% | [14] 96.7% | [15] 123% | [16] 108% | [17] 104%

CCN1C(=O)CC(SC2CC(=O)N(CC)C2=O)C1=O (centres undefined)
inactive: [1] 95.9% | [2] 104% | [3] 110% | [4] 109% | [5] 96.1% | [6] 104% | [7] 101% | [8] 81.4% | [9] 101% | [18] 82.7% | [10] 97.6% | [11] 105% | [12] 111% | [13] 96.1% | [14] 106% | [15] 100% | [16] 100% | [17] 97.6%

COc1ccc(C(=O)CC(CC(=O)c2ccc(OC)cc2)c2c(C)nn(-c3ccccc3)c2Cl)cc1
inactive: [1] 90.7% | [2] 92.8% | [3] 96.5% | [4] 97.5% | [5] 79.4% | [6] 95.1% | [7] 86.3% | [8] 117% | [9] 110% | [10] 92.4% | [11] 90.9% | [12] 98.4% | [13] 101% | [14] 92.2% | [16] 118% | [17] 90.5%

CNS(=O)(=O)Oc1ccc(-c2ccc3occc3c2)cc1
inactive: [1] 95.1% | [2] 93.8% | [19] 102% | [4] 104% | [20] 91.8% | [5] 84% | [6] 93.3% | [7] 99.1% | [8] 111% | [9] 109% | [18] 89.1% | [10] 116% | [11] 100% | [12] 122% | [13] 102% | [14] 92.9% | [15] 98.1% | [16] 107% | [17] 113%

NS(=O)(=O)c1ccc(Br)cc1
inactive: [1] 96% | [2] 110% | [19] 82.1% | [4] 108% | [20] 94% | [5] 86.2% | [6] 81.8% | [7] 89% | [8] 98.5% | [9] 114% | [18] 109% | [10] 103% | [11] 99.3% | [12] 113% | [13] 98.3% | [14] 88.3% | [15] 96.3% | [16] 88.2% | [17] 86.3%

O=C(Nc1ccc(NS(=O)(=O)c2ccc(F)cc2)cc1)C12CC3CC(CC(C3)C1)C2
inactive: [1] 94.9% | [2] 92% | [19] 104% | [4] 101% | [20] 106% | [5] 86.4% | [6] 86.6% | [7] 103% | [8] 101% | [9] 103% | [18] 74.7% | [10] 87.1% | [11] 96.2% | [12] 105% | [13] 97.4% | [14] 91.2% | [15] 106% | [16] 91.6% | [17] 96.6%

CCN(CCCNc1cc2c(c(N)c1S(=O)(=O)O)C(=O)c1ccccc1C2=O)c1ccccc1
inactive: [1] 89.3% | [2] 84.4% | [19] 92.1% | [4] 102% | [20] 112% | [5] 96.3% | [6] 104% | [7] 96.3% | [8] 109% | [9] 124% | [18] 101% | [10] 97% | [11] 88.9% | [12] 108% | [13] 109% | [14] 111% | [15] 98.4% | [16] 102% | [17] 98.3%

c1ccc2c(c1)Cc1ccccc1N2CCN1CCCCC1
inactive: [1] 90% | [2] 103% | [19] 84.1% | [4] 107% | [20] 85.8% | [5] 75.2% | [6] 89.9% | [7] 95.3% | [8] 82.2% | [9] 104% | [18] 91.5% | [10] 111% | [11] 81.5% | [12] 110% | [13] 99% | [14] 92.5% | [15] 94.9% | [16] 102% | [17] 86.1%
